Only some compounds are listed: those with a hit (about 6.5% of all), similar ones and a draw of the others.
MARV entry inh: blocks Marburg virus binding to or entry into cells; Marburg virus pseudotyped entry inhibition, cell reporter; Potency, µM (top dose mostly 37.8 µM), most hits filed as inhibitors; actives 1.8% (n = 300,000); AID 540276; calls by dose curve; tested in HEK293 cells
HCMV inh: human cytomegalovirus inhibition; activity change, negative = inhibition, % at 57.5 µM; actives 4.5% (n = 410,000); HFF cells, HCMV-luciferase reporter, 72 h; stronger effect = lower value; in the data active = activity change below about -60%; inconclusive = no clear call, values can overlap the other calls; inactive = above about -39%
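Two-dose cell screen: HFF monolayers treated with compounds and infected with luciferase-expressing HCMV at 1 PFU/cell, 72 h at 37C, then lysed for luciferase measurement.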
FMDV antiviral: antivirals against foot and mouth disease virus; actives 1.2% (n = 410,000); FMDV antiviral cell-based qHTS; Potency, µM (top dose mostly 57.9 µM), usual class: inhibitors; calls by dose curve; tested in HEK293T cells; also: read-out not given here; nearly all actives have a fitted effect of over 45% in size
Vaccinia Venus: vaccinia inhibition (Venus reporter); Potency, µM (highest dose often 36.5 µM), hits mostly inhibitors; AID 720580; actives 0.46% (n = 330,000); Vaccinia virus Venus reporter expression, fluorescence; calls by dose curve; tested in A549 cells; also: nearly all actives have a fitted effect of over 30% in size
Lassa entry inh: blocks Lassa virus binding to or entry into cells; Potency, µM (top dose mostly 37.9 µM), usual class: inhibitors; AID 540256; actives 1.2% (n = 300,000); Lassa virus pseudotype entry inhibition, cell reporter; calls by dose curve; tested in HEK293 cells; also: nearly all actives have a fitted effect of over 50% in size
VACV mCherry inh: inhibitors of vaccinia virus infection (mCherry reporter signal). Vaccinia virus mCherry reporter infection, fluorescence. Potency, µM (highest dose often 36.5 µM), most hits filed as inhibitors. actives 0.63% (n = 310,000). AID 720579; calls by dose curve; tested in A549 cells; also: nearly all actives have a fitted effect of over 35% in size
Each line names hits and unclear results; the compound was inactive in the other large screens.

N#CCC(=O)Nc1ccc(C(=O)NNC(=S)NC2CC2)cc1	HCMV inh -97, Lassa entry inh inconclusive
COc1ccccc1N1CCN(S(=O)(=O)CCNC(=O)COc2ccc(C(C)C)cc2)CC1	FMDV antiviral inconclusive, Lassa entry inh inconclusive (no result: MARV entry inh)
CCOC(=O)N1CCc2c(sc3c2c(=O)n(Cc2ccccc2)c(=O)n3Cc2cc(C)ccc2C)C1	none
CC(C)(C)CC(C)(C)N=C1Nc2cc(Cl)c(Cl)cc2N[C@]12C[C@H]1CCCC(=O)N3CC[C@@H](C2)[C@@H]13	none (no result: MARV entry inh, HCMV inh, FMDV antiviral, Lassa entry inh)
Cc1ccc(/C=N/NC(=O)c2cccnc2)s1	none
O=C(Nc1ccc(Br)cc1)c1cccc(C(=O)Nc2ccc(Br)cc2)c1	none (no result: MARV entry inh)
O=C(Nc1ccc(Oc2cccc(C(F)(F)F)c2)nc1)c1cccs1	MARV entry inh inconclusive, HCMV inh -61, FMDV antiviral inconclusive
Cc1ccc2c(c1)/C(=C/c1ccccc1)C(=O)N2	MARV entry inh inconclusive, Lassa entry inh 10µM
CN(c1ccccc1)S(=O)(=O)c1cccc(NC(=O)CCNC(=O)c2ccc(Cl)cc2)c1	FMDV antiviral 32µM, Vaccinia Venus inconclusive, Lassa entry inh inconclusive
COc1ccc([N+](=O)[O-])cc1NC(=O)COC(=O)c1ccccc1C(=O)c1ccccc1	MARV entry inh inconclusive, HCMV inh inconclusive, Lassa entry inh inconclusive
O=C1c2c(O)ccc(O)c2C(=O)c2c(NCCNCCO)ccc(NCCNCCO)c21	MARV entry inh 0.0562µM, HCMV inh -98.4, FMDV antiviral inconclusive, Vaccinia Venus 10µM, Lassa entry inh 0.501µM, VACV mCherry inh inconclusive
Cc1c(N2C(=O)/C(=C\c3ccc(N(C)C)cc3)N(C)C2=S)c(=O)n(-c2ccccc2)n1C	HCMV inh -65
CN(C)C(=O)c1ccc(NC(=O)c2cccc(S(=O)(=O)N3CCN(Cc4ccccc4)CC3)c2)cc1	FMDV antiviral inconclusive (no result: MARV entry inh, Vaccinia Venus, Lassa entry inh, VACV mCherry inh)
COc1cc(CCCN2CCNC[C@@H]2c2ccccc2)cc(OC)c1OC	HCMV inh -71.9 (no result: MARV entry inh, Lassa entry inh)
Cc1ccc(C(=O)N/N=C/c2cc(Br)ccc2O)cn1	HCMV inh -102 (no result: MARV entry inh, Vaccinia Venus, Lassa entry inh, VACV mCherry inh)
CCn1c(/C=C/c2ccccc2)nc2ccccc2c1=O	HCMV inh -60.6 (no result: MARV entry inh, Vaccinia Venus, Lassa entry inh, VACV mCherry inh)
CCOC(=O)C1CCCN(C(=O)c2ccc(NC(=O)c3nsc4ccccc34)cc2)C1 (configuration not stated)	Lassa entry inh inconclusive (no result: MARV entry inh)
COC(=O)C1CCN(Cc2ccc3c(c2)CN(C(=O)c2cc(C)oc2C)CCO3)CC1	none (no result: MARV entry inh, HCMV inh, Lassa entry inh)
COc1ccc2oc(=N)c(C(=O)Nc3ccc(F)cc3)cc2c1	MARV entry inh inconclusive, HCMV inh -62, VACV mCherry inh inconclusive
O=C1C=C(NCc2ccccc2)CCC1	MARV entry inh inconclusive
Cc1cc(N2C(=O)C(=O)/C(=C(\O)c3ccc(F)cc3)[C@@H]2c2ccc(F)cc2)no1	none (no result: HCMV inh, FMDV antiviral, Vaccinia Venus, Lassa entry inh, VACV mCherry inh)
COc1ccc(NS(=O)(=O)c2cc(NC(=O)Cc3cccs3)ccc2C)cc1	MARV entry inh inconclusive, Lassa entry inh 1.8µM
COc1ccc(C=CC(=O)c2c(OC)cc(OC)c(OC)c2O)cc1	MARV entry inh inconclusive, FMDV antiviral 18µM, Vaccinia Venus inconclusive, VACV mCherry inh inconclusive
CCOC(=O)c1ccc(OCC2c3cc(OC)c(OC)cc3CCN2C(=O)c2ccc(S(=O)(=O)N3CCCC3)cc2)cc1 (configuration not stated)	Lassa entry inh inconclusive (no result: MARV entry inh)
COC(=O)c1ccc(C2c3c(-c4ccc(Br)cc4)n[nH]c3C(=O)N2c2ccc(Cl)cc2)cc1 (configuration not stated)	MARV entry inh inconclusive, HCMV inh -103.4, FMDV antiviral inconclusive, Vaccinia Venus inconclusive, Lassa entry inh inconclusive, VACV mCherry inh inconclusive
Cc1ccc(-c2csc3ncnc(N4CCN(C(=O)c5ccccc5)CC4)c23)cc1	MARV entry inh inconclusive, HCMV inh -70, FMDV antiviral 25µM, Vaccinia Venus inconclusive, Lassa entry inh inconclusive
CC(=O)N1CCc2c(sc3c2c(=O)n(CCc2ccccc2)c(=O)n3CC(=O)Nc2ccccc2F)C1	HCMV inh inconclusive (no result: Lassa entry inh)
Cc1ccc(-n2nc3c(=O)n(C(C)C(=O)NCc4ccccc4C)nc(C)c3c2C)cc1 (configuration not stated)	FMDV antiviral inconclusive (no result: MARV entry inh)
C[C@@H]1C=CCC(=O)N2[C@H](CC(=O)N[C@@H]1c1ccccc1)C[C@@H](C)[C@@H]2c1ccccc1	Lassa entry inh inconclusive (no result: HCMV inh, FMDV antiviral, Vaccinia Venus, VACV mCherry inh)
CCOC(=O)c1c(N)c2cc([N+](=O)[O-])ccc2n1C	none (no result: MARV entry inh, Vaccinia Venus, Lassa entry inh, VACV mCherry inh)
CC(C)(CNc1ccc(C(F)(F)F)cc1[N+](=O)[O-])N1CCOCC1	HCMV inh -66.4, FMDV antiviral inconclusive (no result: MARV entry inh, Vaccinia Venus, Lassa entry inh, VACV mCherry inh)
Cc1ncc2c(c1CNS(=O)(=O)N(C)C)CCN(C(=O)c1ccc(-c3ccc(F)cc3)cc1)C2	none (no result: MARV entry inh, HCMV inh, Lassa entry inh)
